The list is not random: actives were taken first. Their share in the collection is about 4.7%.
TRHR PAM: qHTS for Small Molecule Agonists and Allosteric Enhancers of Human TRH Receptor: Primary Screen for Enhancers; TRHR cells, fluo-8 calcium fluorescence, EC20 TRH enhancement; enhancement, % at 2 µM; 360,000 tested, 0.66% active; AID 493056, 2011; in the data active = enhancement above about 30%
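TRHR-expressing cells loaded with fluo-8 calcium dye were read kinetically (ex 480/em 530) during compound addition, then stimulated with an EC20 of TRH (10 nM final). Enhancement of the Gq-mediated intracellular calcium response was scored.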
D1 antag: Antagonist of Human D 1 Dopamine Receptor: qHTS | D(1A) dopamine receptor (Homo sapiens), P21728 | HEK293 TREx D1 cells, calcium flux, dopamine EC80; hits give low values | activity change, negative = inhibition, % at 10 µM | 360,000 tested, 3.2% active | AID 504652, 2011; in the data active = activity change below about -30%
Target sequence (P21728 whole entry, looked up): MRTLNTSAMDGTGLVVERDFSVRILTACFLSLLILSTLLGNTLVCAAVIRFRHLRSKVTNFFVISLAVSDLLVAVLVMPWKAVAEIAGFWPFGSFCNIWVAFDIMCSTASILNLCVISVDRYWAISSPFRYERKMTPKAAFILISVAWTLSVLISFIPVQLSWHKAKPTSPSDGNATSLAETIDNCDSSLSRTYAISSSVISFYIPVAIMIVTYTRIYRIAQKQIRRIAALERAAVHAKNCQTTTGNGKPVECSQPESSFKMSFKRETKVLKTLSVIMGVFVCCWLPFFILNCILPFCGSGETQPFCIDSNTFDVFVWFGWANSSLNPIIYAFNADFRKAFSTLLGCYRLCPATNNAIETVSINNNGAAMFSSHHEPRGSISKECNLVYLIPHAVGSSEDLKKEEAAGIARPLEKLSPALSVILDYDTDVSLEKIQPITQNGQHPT
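Antagonism measured as reduced calcium response to an EC80 dopamine addition following 180 s compound pre-read; cells were inducible HEK293 Trex D1 plated overnight at 30 C, read kinetically at 1 cycle/sec.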
TRHR ag: qHTS for Small Molecule Agonists and Allosteric Enhancers of Human TRH Receptor: Primary Screen for Agonists | AID 493084, 2011 | Thyrotropin-releasing hormone receptor (Homo sapiens), P34981 | activation, % at 2 µM | 360,000 tested, 0.18% active | TRHR cells, calcium flux fluo-8, FDSS agonist mode
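TRHR-expressing cells, plated overnight in medium with 10% serum, were loaded with fluo-8 calcium dye at room temperature. After a 10 s baseline, library compound was pin-added and calcium release was recorded kinetically (ex 480/em 530) as agonist response.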
D1 PAM: Potentiators of Human D1 Dopamine Receptor: qHTS. D(1A) dopamine receptor (Homo sapiens), P21728. 360,000 tested, 0.036% active. potentiation, % at 10 µM. HEK293 TREx D1 cells, calcium flux, dopamine EC20 potentiation; in the data active = potentiation above about 30%
D1 ag: Allosteric Agonists of the Human D1 Dopamine Receptor: qHTS. 360,000 tested, 1% active. D(1A) dopamine receptor (Homo sapiens), P21728. HEK293 T-REx D1 cells, calcium flux, agonist mode. activation, % at 2 µM
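Inducible HEK293 T-REx D1 cells, force-coupled to calcium signalling, were plated at 4000 cells/well with tetracycline and held overnight at 30 C. After no-wash calcium dye loading, compound-evoked calcium rise over 180 s flagged agonists.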
Large screens that a line does not name were inactive. Cut-off read from the data, not from the text of the source, unless noted: active = activation above about 30%; inactive = the rest.

COC(=O)C(C)Sc1snnc1-c1ccccc1 (centres undefined)	none
O=C(Nc1ccc(Cl)cc1)N1CCC(c2nc(-c3ccc(F)cc3)no2)CC1	D1 antag -50
CCC(CC)C(=O)Nc1cc(-c2nc3cccnc3s2)ccc1C	none
Nc1ccc(-c2cc(-c3ccc(N)cc3)nc(-c3ccccc3)n2)cc1	none
CCN1CCCC1CNC(=O)c1ccc(CS(=O)(=O)c2ccccc2C)o1 (centres undefined)	TRHR PAM 31
Cc1ccc(/C=N/Nc2cc(C)nc(NCc3ccccc3)n2)cc1	none
C=CCN(CC=C)C(=O)C(=O)c1ccn(-c2c(C)csc2C(=O)OC)c1	none
O=S(=O)(c1ccc2c(c1)OCCO2)N1CCC(n2cnc3cc(F)ccc32)CC1	D1 antag -46
O=C(O)/C=C/c1cc(F)c(S(=O)(=O)N2CCN(S(=O)(=O)c3ccc4c(c3)OCCO4)CC2)cc1F	none
Cc1nc2nc(SCC(=O)NC3CCCCC3)nn2c(C)c1Cc1ccccc1Cl	none
N#Cc1nc(Nc2cccc(C(F)(F)F)c2)nc(NC2CCCC2)n1	none
CC(C)c1ccc(NC(=O)CSc2nc3ccccc3nc2Cc2ccccc2)cc1	none
CCc1nn(CC(=O)NCCCN(C)Cc2ccccc2)c(=O)c2cc3sc(C)cc3n12	D1 antag -37.2
COc1ccc(NC(=O)NCCN2CCCCC2)cc1	none
CCCOc1ccc(C(=O)c2nc3c(n2O)CCCC3)cc1	D1 antag -31.5
COc1ccc(S(=O)(=O)N2CCC(C(=O)NCc3cccnc3)CC2)cc1OC	D1 antag -52
COC(=O)c1sc(S(=O)(=O)N2CCCCC2C)c(C(=O)OC)c1C (centres undefined)	D1 antag -59
C/C(=N\NC(=O)c1cc(-c2ccc(Br)s2)[nH]n1)c1ccncc1	none
CC(C)c1ccc(NC(=O)c2cc3sc(Cl)cc3n2C)cc1	none
NC(=O)CCN1CCN(CCOC2Cc3cc(Cl)ccc3Sc3ccccc32)CC1 (centres undefined)	none
COc1cc(/C=C2\SC(=S)N(NC(=O)c3cccnc3)C2=O)ccc1O	none
Cc1cc2c(s1)c1cnn(Cc3cc(F)cc(F)c3F)c(=O)c1n2C	none
Fc1ccc(N2CCN(c3ncnc4[nH]ncc34)CC2)cc1	none
CCOc1ccc(OCCC(=O)NNC(=O)c2ccccc2Cl)cc1	none
Cc1ccc(N(C)S(=O)(=O)c2cccc(C(=O)Nc3ccc(N4CCOCC4)cc3)c2)cc1	D1 antag -39
CCN(CC)C(=O)CSc1nc2cc3c(cc2c(=O)n1Cc1ccc(OC)cc1)OCO3	none
O=C(Nc1cccc(OCc2cc(=O)n3c4c(sc3n2)CCCC4)c1)c1ccc(F)cc1	D1 antag -31
Cc1nn(CCCC(=O)Nc2cc(C(F)(F)F)ccc2Cl)c(=O)c2c1sc1ccccc12	none
COc1ccc(CCC(=O)N2CCc3c([nH]c4ccccc34)C2c2ccc(F)cc2)cc1 (centres undefined)	none
COc1ccc(CNC(=O)CCC2N=C3c4ccccc4N=C(SCc4cccc(F)c4)N3C2=O)cc1 (centres undefined)	none
CCCN1CCc2c(sc(NC(=O)c3ccc(S(=O)(=O)N(C)c4ccccc4)cc3)c2C(=O)NC)C1	D1 ag 63
CC(Sc1nnc(-c2cccnc2)n1-c1ccccc1F)C(=O)N1CCCc2ccccc21 (centres undefined)	TRHR PAM 37
Cc1ccsc1C(=O)NNC(=O)Nc1ccc(Cl)c(Cl)c1	TRHR PAM 39.1
Nc1c(C(=O)Nc2cccc(F)c2)sc2nc(-c3cccs3)ccc12	D1 ag 33
Cc1ccc(C(=O)/C=C\C(=O)c2ccc(C)cc2)cc1	D1 antag -38
Cc1ccc(-c2ccc(C3C(C#N)=C(N)Oc4n[nH]c(C)c43)o2)cc1 (centres undefined)	D1 antag -48
COc1ccc(N2CCN(C(=O)CCC(=O)N3CCOc4ccc(C)cc43)CC2)cc1	D1 antag -34
CC(=O)c1ccc(Nc2cc(C)nc3ccccc23)cc1	none
COCCNC(=O)Cn1cc(S(=O)(=O)Cc2ccccc2Cl)c2ccccc21	none
CC1=NN(Cc2ccccc2)C(=O)C1	D1 antag -36.5
CC(=O)Nc1ccc(C2=CC(=O)C[C@H](c3ccc(Cl)cc3)C2)cc1	D1 antag -53
Cc1cccc(N2CCN(C(=O)c3cnn(-c4ccc(F)cc4F)c3C3CCN(C(=O)OC(C)(C)C)CC3)CC2)c1C	none
COc1ccccc1-c1ccc(SCc2ccccc2F)nn1	D1 antag -40.0
CCN(CC)c1ccc2cc(C=O)c(=O)oc2c1	TRHR ag 116.2, D1 ag 186.8
Cc1c(/C=N\NC(=O)C2COc3ccc(C(C)(C)C)cc3O2)c2ccccc2n1C (centres undefined)	D1 antag -86
CC(=O)Nc1nc2n(n1)C(c1ccc(F)cc1)C=C(c1ccccc1)N2 (centres undefined)	none
CC(C)c1cc(C(=O)N2CCCC(CCC(=O)N3CCN(c4ccccn4)CC3)C2)no1 (centres undefined)	none
COc1ccc(NC(=S)NNC(=O)COc2ccc(Cl)cc2Cl)cc1	D1 ag 44
CCOC(=O)c1ccc(NC2=CC(c3ccc(F)cc3)N(c3ccc(C(=O)OCC)cc3)C2=O)cc1 (centres undefined)	none
CC(C)(C)NC(=O)N1CCCC(C(=O)c2cccc(Cl)c2)C1 (centres undefined)	none
COc1ccc(Cl)cc1C(=O)NCCN(C)C	none
COc1ccc(Nc2nc(N3CCCC3)c3ccccc3n2)cc1	D1 antag -51.3
NCCC(=O)N1c2ccccc2Sc2ccc(Cl)cc21	TRHR ag 50, D1 ag 59
C=CCOC(=O)C1=C(C)NC(SCC(=O)Nc2nccs2)=C(C#N)C1c1ccc(Cl)cc1 (centres undefined)	D1 antag -69.6
CSc1nc2cc(S(=O)(=O)N3CCOCC3)ccc2s1	none
CC(=O)Nc1cccc(C(=O)OCC(=O)c2ccccc2Cl)c1	none
CC(=O)Nc1ccc(Nc2ncnc3c2c(-c2ccccc2)cn3-c2ccc(C)c(Cl)c2)cc1	none
COc1ccc(-c2nn(-c3ccccc3)cc2C(=O)N(C)CC(=O)Nc2cccc(F)c2)cc1	none
Cc1cc(C)nc(Nc2ncc(O)n2-c2ccc(Br)cc2)n1	D1 antag -48
CCOC(=O)c1sc(=S)n(-c2cccc(C(F)(F)F)c2)c1SC	D1 antag -32
CCOC(=O)c1ccc(NC(=O)CSc2nc(-c3cccs3)cc(C(F)(F)F)c2C#N)cc1	D1 ag 50.0
CCOc1ccc(CNC(=O)Cn2ccc3cc(S(=O)(=O)N4CCCCC4)ccc32)cc1	D1 antag -35
Cc1ccc(Cl)cc1NC(=O)c1cc(-c2ccc3c(c2)OCCO3)on1	none

Screening results as filed in PubChem BioAssay.
